Inconclusive results are not listed. Calls of active or inactive are those of the source. The calls were made as follows, unless noted: active = hit-call score of the fitted dose curve at least 0.9, where 1 is the maximum; inactive = score below 0.9.
Columns and labels:
[1] = CCTE_Padilla_ZF_Score.General: CCTE's 144 Hour Post-fertilization zebrafish Assay Score for General Malformation, Padilla Lab (AID 2284411)
Outline: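 Malformation, death and hatching were scored at 6 dpf by two blinded observers under a stereo microscope. Embryos were dosed singly from 6-8 hpf in sealed plates of 10% Hanks' at 26C and rinsed on 5 dpf; DMSO baseline.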

[2] = CCTE_Padilla_ZF_Score.Craniofacial: CCTE's 144 Hour Post-fertilization zebrafish Assay Score for Craniofacial Malformation, Padilla Lab (AID 2284405)
Outline: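 Craniofacial defects were scored at 6 dpf by two blinded observers using stereomicroscopy. Exposure of wild-type embryos began at 6–8 hpf in sealed wells of 10% Hanks' solution at 26C, with chemical removed by rinsing at 5 dpf.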

[3] = CCTE_Padilla_ZF_Score.Edema: CCTE's 144 Hour Post-fertilization zebrafish Assay Score for Edema Malformation, Padilla Lab (AID 2284406)
Outline: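 Edema scored at 6 dpf by two blinded observers under a stereo microscope, in single outbred wild-type larvae exposed from 6-8 hpf in sealed wells (Hanks', 26C, 14:10 h light) and chemical-free after a 5 dpf rinse.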

[4] = CCTE_Padilla_ZF_Score.Spine: CCTE's 144 Hour Post-fertilization zebrafish Assay Score for Spine Malformation, Padilla Lab (AID 2284407)
Outline: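 Spine malformation scored at 6 dpf by two independent blinded observers under stereomicroscope, after static sealed exposure from 6–8 hpf at 26C in Hanks' solution with rinse on 5 dpf. Positive-direction fit against DMSO control.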

[5] = CCTE_Padilla_ZF_Score.Swim_bladder: CCTE's 144 Hour Post-fertilization zebrafish Assay Score for Swim Bladder Malformation, Padilla Lab (AID 2284408)
Outline: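 Swim bladder inflation scored at 6 dpf by two blinded observers under a stereo microscope. Exposure ran from 6–8 hpf in sealed wells of 10% Hanks' at 26C, with rinsing at 5 dpf; DMSO served as baseline.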

[6] = CCTE_Padilla_ZF_Score.Position: CCTE's 144 Hour Post-fertilization zebrafish Assay Score for Position, Padilla Lab (AID 2284409)
Outline: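 Wild-type zebrafish embryos (with chorions) exposed singly from 6–8 hpf in sealed wells of Hanks' solution at 26C, rinsed at 5 dpf. At 6 dpf, blinded assessors scored abnormal water-column position by brightfield stereomicroscopy, relative to DMSO.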

[7] = CCTE_Padilla_ZF_Score.Living: CCTE's 144 Hour Post-fertilization zebrafish Assay Score for Viability, Padilla Lab (AID 2284410);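 also: larval death at 6 dpf judged by absent heartbeat or coagulation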
Outline: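 Mortality at 6 dpf, judged as absent heartbeat or coagulation by two blinded observers, after sealed static exposure beginning at 6–8 hpf at 26C. Larvae were rinsed free of chemical at 5 dpf, and activity was fitted relative to DMSO.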

[8] = CCTE_Padilla_ZF_Score.Tail: CCTE's 144 Hour Post-fertilization zebrafish Assay Score for Tail Malformation, Padilla Lab (AID 2284414)
Outline: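 Tail malformations were scored at 6 dpf by two blinded assessors under a stereo microscope. Chorionated embryos had been exposed from 6-8 hpf in sealed wells of 10% Hanks' at 26 C, then rinsed free of chemical at 5 dpf.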

[9] = CCTE_Padilla_ZF_Score.Blood_pooling: CCTE's 144 Hour Post-fertilization zebrafish Assay Score for Blood Pooling, Padilla Lab (AID 2284415)
Outline: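 Blood pooling was scored at 6 dpf under a stereo microscope by two blinded assessors, fitted upward against DMSO. Single embryos were dosed at 6–8 hpf in 10% Hanks', kept sealed at 26C (14:10 h cycle) and rinsed at 5 dpf.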

[10] = CCTE_Padilla_ZF_Score.Any: CCTE's 144 Hour Post-fertilization zebrafish Assay Score for Any Mortality or Malformation, Padilla Lab (AID 2284416)
Outline: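 Wild-type zebrafish embryos with chorions, one per well in 10% Hanks' from 6–8 hpf, dosed in sealed plates at 26 C, 14:10 h light:dark; rinsed at 5 dpf; blinded scoring at 6 dpf for death or malformation, versus DMSO.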

TTR (gene 7276) = assay: CCTE_GLTED_hTTR_0.125uM: CCTE's human Transthyretin (hTTR) Inhibition Assay, with 0.125uM TTR, Great Lakes Toxicology and Ecology Division (GLTED) Lab (AID 2284431);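 also: hits lower the fluorescence signal relative to DMSO baseline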
Outline: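 Fluorescence (380 ex, 475 em) reported the ANSA probe remaining bound to 0.125uM human transthyretin. Chemicals were incubated with the protein for 2 hours; activity was scored as loss of signal against DMSO negative control.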

[11] = system: SRY-box transcription factor 2 (SOX2) Protein Expression, Deisenroth Lab, SOX2 (gene 6657); assay: CCTE_Deisenroth_DEVTOX-GLR_legacy_Sox2: (Legacy) CCTE's DevTox GLR-Endo Assay Evaluation of SRY-box transcription factor 2 (SOX2) Protein Expression, Deisenroth Lab (AID 2284346)
Outline: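 Two exposures, 24 h apart, during 48 h defined-media differentiation of seeded RUES2-GLR cells; nuclei-stained cells imaged. Sox2 positivity called at 5x BMAD above endoderm control median, DMSO median subtracted.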

[12] = system: SRY-box transcription factor 2 (SOX2) Protein Expression, Deisenroth Lab, SOX2 (gene 6657); assay: CCTE_Deisenroth_DEVTOX-GLR_Endo_SOX2: CCTE's DevTox GLR-Endo Assay Evaluation of SRY-box transcription factor 2 (SOX2) Protein Expression, Deisenroth Lab (AID 2284412; active = hit-call score of the fitted dose curve at least 0.9, where 1 is the maximum)
Outline: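 Endpoint is percent SOX2-positive cells (SOX2+ count/total cells) minus 0.2% DMSO control, from high-content imaging of fixed, nuclear-stained RUES2-GLR cells. Dosing twice at 24 h intervals over 48 h differentiation, 1 nM–200 uM in 10 points.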

[13] = system: SRY-box transcription factor 17 (SOX17) Protein Expression, Deisenroth Lab, SOX17 (gene 64321); assay: CCTE_Deisenroth_DEVTOX-GLR_Endo_SOX17: CCTE's DevTox GLR-Endo Assay Evaluation of SRY-box transcription factor 17 (SOX17) Protein Expression, Deisenroth Lab (AID 2284413)
Outline: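 Fluorescent microscopy of a SOX17 reporter in RUES2-GLR pluripotent cells scored endoderm differentiation after 48 h and two 24-h-spaced exposures. Values are percent change in SOX17+ population against 0.2% DMSO, n=4 experimental replicates.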

[14] = CCTE_Deisenroth_DEVTOX-GLR_Endo_CellCount: Viability Assessment in CCTE's DevTox GLR-Endo Assay, Deisenroth Lab (AID 2284420)
Outline: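 Human pluripotent RUES2-GLR line; 24 h pre-seed; 48 h endoderm-directed differentiation; 2 doses, q24h; 10 conc., 1 nM - 200 uM; fix + nuclear dye; 5 fields/well imaged; readout = nuclei count, % change vs 0.2% DMSO; n=4.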

[15] = system: SRY-box transcription factor 17 (SOX17) Protein Expression, Deisenroth Lab, SOX17 (gene 64321); assay: CCTE_Deisenroth_DEVTOX-GLR_Pluri_SOX17: CCTE's DevTox GLR-Pluri Assay Evaluation of SRY-box transcription factor 17 (SOX17) Protein Expression, Deisenroth Lab (AID 2284427; active = hit-call score of the fitted dose curve at least 0.9, where 1 is the maximum)
Outline: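 Human RUES2-GLR pluripotent line; 24 h seeding, 48 h defined-media differentiation, 2 doses q24h, 10 conc 1 nM - 200 uM. Fix, nuclear stain, image 5 fields/well. Endpoint = %SOX17+ minus 0.2% DMSO; n=4.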

[16] = system: SRY-box transcription factor 2 (SOX2) Protein Expression, Deisenroth Lab, SOX2 (gene 6657); assay: CCTE_Deisenroth_DEVTOX-GLR_Pluri_SOX2: CCTE's DevTox GLR-Pluri Assay Evaluation of SRY-box transcription factor 2 (SOX2) Protein Expression, Deisenroth Lab (AID 2284428)
Outline: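 Steps: seed RUES2-GLR cells for 24 h; start 48 h differentiation in defined media; dose test chemicals at 0 and 24 h (1 nM–200 uM); fix, stain nuclei, image; compute SOX2+ percentage against 0.2% DMSO wells.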

[17] = system: Brachyury (BRA) Protein Expression, Deisenroth Lab, TBXT (gene 6862); assay: CCTE_Deisenroth_DEVTOX-GLR_Pluri_BRA: CCTE's DevTox GLR-Pluri Assay Evaluation of Brachyury (BRA) Protein Expression, Deisenroth Lab (AID 2284429; active = hit-call score of the fitted dose curve at least 0.9, where 1 is the maximum)
Outline: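 Mesoderm readout after 48 h differentiation of human RUES2-GLR cells, dosed twice (24-h intervals) at 1 nM - 200 uM. BRA+ frequency from fluorescence imaging of fixed, nuclear-stained cells, DMSO-corrected.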

[18] = CCTE_Deisenroth_DEVTOX-GLR_Pluri_CellCount: Viability Assessment in CCTE's DevTox GLR-Pluri Assay Evaluation of Total Cell Counts, Deisenroth Lab (AID 2284430)
Outline: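 Cytotoxicity readout: fluorescent nuclei counts by high-content imaging, expressed as percent change relative to 0.2% DMSO. Human RUES2-GLR pluripotent line differentiated 48 h, dosed twice at 24-h intervals across 1 nM - 200 uM (10 points).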

[19] = system: Brachyury (BRA) Protein Expression, TBXT (gene 6862); assay: CCTE_Deisenroth_DEVTOX-GLR_Endo_BRA: CCTE's DevTox GLR-Endo Assay Evaluation of Brachyury (BRA) Protein Expression, Deisenroth Lab (AID 2284417)
Outline: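 Endpoint is the fraction of BRA reporter-positive cells over total nuclei, corrected by subtracting the 0.2% DMSO value. Chemicals (1 nM - 200 uM, 10 points) were dosed twice during 48 h differentiation of RUES2-GLR cells, read by imaging.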

Measured: AC50

CCOC(=O)CCCCCCCCC(=O)OCC
inactive: [1]

O=C(O)C(F)(F)C(F)(F)C(F)(F)C(F)(F)C(F)(F)C(F)(F)C(F)(F)C(F)F
active: [10] 88.5 µM
inactive: [2] | [3] | [4] | [5] | [6] | [7] | [1] | [8] | [9]

CCC(=O)OC/C=C(\C)CCC=C(C)C
active: [1] 27.3 µM

CCCCCCCCCCCCOCCOS(=O)(=O)O
active: TTR (gene 7276) 6.09 µM

CCCCCCCCCCCCS
inactive: [1]

CCCCCCCCCOS(=O)(=O)O
active: TTR (gene 7276) 8.43 µM

O=C(O)C(F)(F)OC(F)(F)C(F)(F)OC(F)(F)C(F)(F)C(F)(F)C(F)(F)F
active: [7] 81.2 µM | [1] 81.3 µM
inactive: [2] | [3] | [4] | [5] | [6] | [8] | [9] | [10]

CCOC(=O)C=Cc1ccccc1
inactive: [1]

CCCCCCCCOS(=O)(=O)O
active: TTR (gene 7276) 10.6 µM

C=C(F)C(=O)OC(C(F)(F)F)C(F)(F)F
inactive: [2] | [3] | [4] | [5] | [6] | [7] | [1] | [8] | [9] | [10]

OCC(F)(OC(F)(F)C(F)(OC(F)(F)C(F)(F)C(F)(F)F)C(F)(F)F)C(F)(F)F (configuration not stated)
active: [2] 34.8 µM | [7] 35.4 µM | [10] 31.8 µM
inactive: [3] | [4] | [5] | [6] | [1] | [8] | [9]

O=S(=O)(O)c1cc(S(=O)(=O)O)c2c(N=Nc3ccccc3)c(O)ccc2c1
active: TTR (gene 7276) 12 µM

CCCCCCCCCC(=O)OCC
inactive: [1]

CCCCCCOc1ccc(O)cc1
active: TTR (gene 7276) 3.47 µM

C#C[C@]1(O)CC[C@H]2[C@@H]3CCc4cc(O)ccc4[C@H]3CC[C@@]21C
active: TTR (gene 7276) 2.73 µM

CC1=CC(C)C(C=O)C(C)C1 (configuration not stated) (tested in a mixture with another compound)
inactive: [1]

CC(C)Cc1ccc(C(C)C(=O)O)cc1 (configuration not stated)
inactive: [11] | [12] | [13] | [14] | [15] | [16] | [17] | [18]

C=C(C)C(=O)OCCC(F)(F)C(F)(F)C(F)(F)C(F)(F)C(F)(F)C(F)(F)C(F)(F)C(F)(F)F
inactive: [2] | [3] | [4] | [5] | [6] | [7] | [1] | [8] | [9] | [10]

CC(=O)CCC=C(C)CCC=C(C)C
inactive: [1]

CCCCCCCCOC(=O)c1ccc(O)cc1
active: TTR (gene 7276) 2.77 µM

O=C(O)c1ccccc1O
inactive: [11] | [13] | [19] | [14] | [15] | [16] | [17] | [18]

O=S(=O)(O)C(F)(F)C(F)(F)OC(F)(F)C(F)(F)F
inactive: [2] | [3] | [4] | [5] | [6] | [7] | [1] | [8] | [9] | [10]

O=c1cc(-c2ccc(O)cc2)oc2cc(O)cc(O)c12
active: TTR (gene 7276) 0.035 µM

C=C1CC[C@H]2O[C@]2(C)CC[C@@H]2[C@@H]1CC2(C)C
active: [1] 65.4 µM

From PubChem BioAssay (EPA / NIEHS)
